Bioassay records as filed in PubChem BioAssay.
Hits are enriched below; roughly 8% of the tested compounds scored in any of these assays.
Marburg entry inh – Marburg virus entry inhibition; Marburg virus pseudotyped entry inhibition, cell reporter; Potency, µM (top dose mostly 37.8 µM), inactives show at the top dose activity change, negative = inhibition, hits mostly inhibitors; 300,000 tested, 1.8% active; AID 540276; calls by dose curve; tested in HEK293 cells; also: potency is read from the fitted curve at half-maximal effect; % is scaled to controls: 0 for no effect and ±100 for the full control effect
HCV inh – blocks hepatitis C virus | Potency, µM (top dose mostly 41.8 µM), without a hit: at the top dose activity change, negative = inhibition, usual class: inhibitors | AID 651820 | Huh7.5.1 HCVcc-Cre infection, luciferase reporter, 44 h | 340,000 tested, 3.4% active; active = well fitted inhibition curve with a large enough effect; inconclusive = small, poorly fitted or top-dose-only effect, or another doubt; inactive = no such curve, though single readings can be large or run the other way; also: potency is read from the fitted curve at half-maximal effect; % is scaled to controls: 0 for no effect and ±100 for the full control effect
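Cells (1,000/well) were plated 4 h before compound, then infected with HCVcc-Cre virus (~0.5 moi). After 44 h further culture, infection was read as luciferase luminescence following a 15 min substrate incubation at room temperature.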
FMDV antiviral – blocks foot and mouth disease virus | FMDV antiviral cell-based qHTS | Potency, µM (doses to about 57.9 µM), for the others: at the top dose activity change, negative = inhibition, most hits filed as inhibitors | 410,000 tested, 1.2% active | AID 1159524; calls by dose curve; tested in HEK293T cells; also: read-out not given here; potency is read from the fitted curve at half-maximal effect; % is scaled to controls: 0 for no effect and ±100 for the full control effect; nearly all actives have a fitted effect of over 45% in size
SARS PLP yeast – blocks SARS-CoV papain-like protease in a yeast assay | S. cerevisiae expressing SARS-CoV PLpro, growth rescue | Potency, µM (doses to about 32.9 µM), for the others: at the top dose activity, positive = growth rescue, hits mostly activators | 330,000 tested, 0.19% active | AID 485353; calls by dose curve; also: potency is read from the fitted curve at half-maximal effect; 0% is about no effect; nearly all actives have a fitted effect of over 55% in size
Lassa entry inh – inhibitors of Lassa virus binding or cell entry | Lassa virus pseudotype entry inhibition, cell reporter | Potency, µM (titrated, usually from 37.9 µM), for inactives: at the highest dose activity change, negative = inhibition, actives largely listed as inhibitors | 300,000 tested, 1.2% active | AID 540256; calls by dose curve; tested in HEK293 cells; also: potency is read from the fitted curve at half-maximal effect; % is scaled to controls: 0 for no effect and ±100 for the full control effect; nearly all actives have a fitted effect of over 50% in size
HCMV antiviral – blocks human cytomegalovirus replication | 410,000 tested, 4.5% active | activity change, negative = inhibition, % at 57.5 µM | HFF cells, HCMV-luciferase reporter, 72 h; active compounds read low | AID 1259415; in the data active = activity change below about -60%; inconclusive = no clear call, values can overlap the other calls; inactive = above about -39%; also: % is scaled to controls: 0 for no effect and ±100 for the full control effect
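HFF cells seeded 16 h at 37C, treated with compounds, infected with luciferase-reporter HCMV at MOI 1 PFU/cell; luciferase read at 72 h post infection, normalized to buffer-only and Salinomycin controls.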
The depositor's hits bear a star; ? = inconclusive; / = no result given; [ ] = remark or other dose.

SMILES	Marburg entry inh	HCV inh	FMDV antiviral	SARS PLP yeast	Lassa entry inh	HCMV antiviral
Cc1ccc(-c2nnc(SCc3nc4ccccc4[nH]3)n2Cc2ccco2)cc1	?	-22.7%	5.0%	-24.5%	0.0%	-17.0
CCOC(=O)c1[nH]cnc1N=Nc1c(O)ccc2ccccc12	?	7.94µM*	-19.2%	7.2%	?	-97.3*
CCc1nc2ccccc2c(C(=O)OCC(=O)N(CCOC)c2c(N)n(Cc3ccccc3)c(=O)[nH]c2=O)c1C	?	14.1µM*	-24.7%	-7.1%	5.5%	?
O=C(c1ccco1)N1CCCC(N2CCN(c3cccc(C(F)(F)F)c3)CC2)C1 (stereo not drawn)	-16.2%[46.1 µM]	22.4µM*	-26.3%	-0.7%	?	24.5
Cc1ccc(SCCN2CCN(CCc3ccccc3)CCC2=O)cc1	/	2.24µM*	-5.2%	0.9%	/	17.0
CC(=O)c1cccc(NC(=O)c2ccc([N+](=O)[O-])o2)c1	?	?	1.7%	/	?	-86.5*
COc1cc(=O)n2c(c1C(=O)N(C)Cc1nccs1)CCN(Cc1c(F)ccc(F)c1F)CC2	/	/	-1.1%	/	/	/
COCCCNC(=O)c1sc2nc3n(c(=O)c2c1C)CCC3	/	/	-7.9%	/	12.2%[46.1 µM]	26.7
O=c1c2ccccc2nc(/C=C/c2ccc(Br)cc2)n1CCCO	/	?	0.0%	-6.0%	/	-71.2*
O=C(Nc1ccc2oc(=O)ccc2c1)c1ccc(-c2cccc([N+](=O)[O-])c2)o1	?	8.91µM*	31.6µM*	-0.6%	?	-39.0
N=c1c2c(n(Cc3cccc(Cl)c3)c3c1CCC3)CCCC2	?	25.1µM*	/	-37.8%	?	-94.5*
CC(=O)c1cccc(NC(=O)Nc2cccnc2)c1	4.9%	1.2%	20.3%	-2.2%	3.6%	-76.8*
COc1cc(C2Nc3ccc4ncccc4c3C3=C2C(=O)CC(C)(C)C3)cc(OC)c1O (stereo not drawn)	-5.0%	-0.5%	33.2%	-1.9%	-13.1%	-82.6*
COc1ccc(N2CCN(C(=O)c3cc4c(-c5cccc(OC)c5)nn(C)c4s3)CC2)cc1	-1.9%[46.1 µM]	6.31µM*	-2.1%	-6.4%	?	-24.1
O=C(CCCN1C(=O)/C(=C\c2cccc(Br)c2)SC1=S)Nc1ccc(C(=O)O)cc1	/	/	22.1%	/	/	?
CN1CCN(CCCNC(=O)c2ccc3c(Cl)c4c(nc3c2)CCCC4)CC1	/	10µM*	-23.2%	-2.4%	/	?
CCN(CC)CCOC(=O)c1ccc(Cl)cc1	-2.6%[46.1 µM]	13.9%	-7.8%	12.7%	4.4%	-16.3
CN(C)C(=O)c1ccc(N=Nc2c(O)c3ccccc3[nH]c2=O)cc1	?	-7.1%	?	/	?	24.0
CC(C)c1ccc(/C=C2\SC(=S)N(CCC(=O)N3CCCCC3CCO)C2=O)cc1 (stereo not drawn)	/	-17.0%	11.2µM*	-2.8%	/	-100.4*
O=C1CCCC2=C1C(c1ccncc1)c1c(nc(SCc3ccccc3Cl)[nH]c1=O)N2 (stereo not drawn)	10µM*	-4.8%	-6.3%	1.8%	?	6.8
COC(=O)c1c(-n2c(C)cc(C=O)c2C)sc2c1CCCC2	-14.7%	-19.7%	/	-18.9%	-7.1%	-75.9*
COc1cccc(-c2nc(SCC(=O)Nc3ccc4c(c3)OCCO4)c(-c3ccc(C)cc3)[nH]2)c1	?	/	-14.5%	/	?	-26.8
O=C(NCCCN1CCN(c2ccccc2F)CC1)c1nnc(Cc2ccc(Cl)cc2Cl)o1	-28.4%[46.1 µM]	/	-27.6%	/	6.7%[46.1 µM]	-3.1
Cc1ccc(NS(=O)(=O)c2cc(NC(=O)c3ccc4c(c3)NC(=O)CS4)ccc2Cl)c(C)c1	/	10µM*	-22.0%	-0.2%	/	-94.4*
CC(C)c1ccc(NC(=O)CSC2=Nc3ccccc3C3=NC(CC(=O)NCc4ccco4)C(=O)N23)cc1 (stereo not drawn)	/	/	?	/	-26.1%[46.1 µM]	-23.9
SMILES	Marburg entry inh	HCV inh	FMDV antiviral	SARS PLP yeast	Lassa entry inh	HCMV antiviral
Cn1cc(-c2cc3c(Nc4ccc(OC(F)(F)F)cc4)nccc3[nH]2)cn1	/	/	/	/	/	-65.3*
Cn1c(COc2ccc(Br)cc2)nnc1SC1CCc2ccccc2C1=O (stereo not drawn)	?	?	31.6µM*	-1.3%	-20.0%	-1.4
O=C(NC1CCCC1)c1cn(C2CCCN(Cc3ccc4c(c3)OCCO4)C2)nn1 (stereo not drawn)	/	/	7.5%	/	/	/
COc1cc(CNC2CCCC2)cc(Cl)c1OCc1ccccc1Cl	10.3µM*	?	?	-10.6%	?	?
CCOC(=O)C1=C(NC(=S)NC(=O)c2ccccc2)c2ccccc2CC12CCCC2	3.66µM*	?	?	-11.2%	2.59µM*	-98.6*
Cc1ccc(NC(c2cccc(Cl)c2)c2nnc(-c3ccccc3)o2)cc1F (stereo not drawn)	?	/	10.7%	/	1.7%[46.1 µM]	11.2
Cc1ccc2c(c1)c1c3n2CCN(CC(N)=O)C3CCC1 (stereo not drawn)	-2.8%[46.1 µM]	?	-2.5%	3.7%	24.1%[46.1 µM]	-98.0*
C/C(=N\O)c1oc2ccc3c(C)cc(=O)oc3c2c1C	-2.0%	-5.7%	-6.6%	0.2%	13.5%	-63.3*
Cn1nnc(NC(=S)NC(=O)c2ccc3ccccc3c2)n1	/	/	49.3%	/	/	-67.2*
COc1ccc(C(=O)c2coc3ccc(OC(C)=O)cc23)cc1	?	?	-44.7%	-5.9%	?	18.7
COc1ccc2c(c1)c1c(c(=O)n(-c3ccc(F)c(Cl)c3)c(=O)n1Cc1ccccc1C)n2C	/	/	6.9%	/	1.7%[46.1 µM]	0.8
c1ccc2c(NCCCN3CCOCC3)c3ccccc3nc2c1	/	/	/	-3.5%	/	-101.6*
Cc1ccc(NCc2cccn2-c2nnc(N3CCC(C(=O)NCc4ccccc4C)CC3)s2)cc1	6.0%[46.1 µM]	/	-18.8%	/	/	?
Cc1n[nH]c(C)c1N1C(=O)c2cccc3cc(Br)cc(c23)C1=O	-0.4%	4.47µM*	-15.8%	12.7%	-9.2%	39.4
COC(=O)[C@@H]1[C@@H](CO)[C@@H]2Cn3c(ccc(Br)c3=O)[C@@H]2N1CC1CCCC1	/	/	/	/	/	-10.6
Cc1cc2oc(=O)cc(CN3CCCCC3C)c2cc1C(C)C (stereo not drawn)	-25.6%[46.1 µM]	12.6µM*	-28.0%	1.3%	?	-35.0
Cc1noc(C)c1C(=O)N1CCCC(N2CCN(c3cccc(C(F)(F)F)c3)CC2)C1 (stereo not drawn)	/	-12.7%	5.4%	-0.5%	/	-1.6
CCOc1ccc(-c2cccc(NS(=O)(=O)c3c(C)cc(C)cc3C)c2)nn1	/	/	-3.2%	/	-12.8%[46.1 µM]	?
CC(C)CCNC(=S)Nc1ccccn1	28.6%	8.4%	4.0%	?	13.4%	95.6
COC(=O)c1cc(OC(C)C)ccc1NC(=O)[C@@]1(Sc2ccc(OC)cc2)CC(=O)N[C@@H]1c1ccc(OC)cc1	/	/	/	/	/	-39.1
COc1ccc(C2C3=C(COC3=O)Oc3cc4c(cc32)OCO4)cc1OC (stereo not drawn)	-3.5%	6.1%	-19.6%	/	-10.9%	-23.7
Nc1ccn([C@@H]2O[C@H](CO)[C@@H](O)[C@@H]2O)c(=O)n1	?	?	-18.4%	1.1%	?	-99.5*
CCN1CCN(c2cc(C)c3cc(NC(=O)c4cc(OC)c(OC)c(OC)c4)ccc3n2)CC1	/	/	-3.1%	/	-24.2%[46.1 µM]	-7.0
Cc1nn(-c2cccc(Cl)c2)c2nc(C(F)(F)F)[nH]c(=O)c12	10µM*	15.2%	?	-20.8%	15.6%	-16.7
